This is an account of results in PubChem BioAssay (NCATS).

Assay [1] is described as follows: Viability qHTS for spleen associated tyrosine kinase inhibitor (SYKi) naive MV4-11 cells (AID 1963823). Note: nearly all actives have a fitted effect of over 40% in size. Particulars: MV4-11 AML viability, CellTiter-Glo luminescence, 72 h; series mostly up to 45 µM. The procedure, abridged:
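SYK inhibitor-naive MV4-11 cells, 500 per well, exposed to compounds for 72 hr at 37 C, 5% CO2. Viability read as CellTiter-Glo luminescence after 10 min at room temperature.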
(In general: In qHTS, concentration-response curves come from the screen itself.)

Assay [2] in a line: Viability qHTS for spleen associated tyrosine kinase inhibitor (SYKi) drug resistant MV4-11 cells (AID 1963824). Note: nearly all actives have a fitted effect of over 35% in size. To be noted: SYKi-resistant MV4-11 viability, CellTiter-Glo, 72 h; series mostly up to 45 µM. The essentials:
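CellTiter-Glo luminescence, read 10 min after reagent addition, reports viability after a 72 hr compound exposure. Cells are an MV4-11 line made resistant to SYK inhibition, seeded at 500 per well onto compound-containing plates.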

Inconclusive results are not listed. Calls of active or inactive are those of the source. Calls come from the whole dose curve; as a rule, active = well fitted cell-killing curve with a large enough effect; inconclusive = small, poorly fitted or top-dose-only effect, or effect the other way; inactive = no such curve, though single readings can be large or run the other way.
Potency is the fitted concentration of half-maximal effect.

Consider `CC1(C)CCC[C@@]2(C)C1[C@H](OC(=O)/C=C/C=C/C(=O)O)C=C1COC(=O)[C@@]12O` (some centres undefined), for which the Potency result in assay [1] and in assay [2] was “inactive” throughout.
As for `NC1CCC(Nc2cc(-c3cccc(NCc4cccc(F)c4)n3)c(Cl)cn2)CC1` (centres undefined), the Potency is 0.146 µM (active) in assay [1] and 0.116 µM (active) in assay [2].
On the same counts, the results for `O=C(CC1CC(c2ccc(F)cc2F)=NO1)N1CCOCC1` (centres undefined) are “inactive” and “inactive”.
On the same counts, the results for `CC(C)CCNC(=O)c1ccc2c(c1)nc(Nc1n[nH]c3ccc(-c4ccccc4OC(F)(F)F)cc13)n2C1CCC(O)CC1` (centres undefined) are 16.4 µM (active) and 16.4 µM (active).
On the same counts, the results for `CCC(C)n1cc(C)c2c(C(=O)NCc3c(C)cc(C)[nH]c3=O)cc(-c3ccc(N4CCNCC4)nc3)cc21` (centres undefined) are 13 µM (active) and 18.4 µM (active).
On to `COC(=O)C1=COC(OC2OC(CO)C(O)C(O)C2O)C2C1C=CC2(O)CO` (centres undefined), for which the Potency result in assay [1] and in assay [2] was “inactive” each time.
In the case of `Cc1ccc(C)c(NS(=O)(=O)c2cc(C(=O)Nc3ccccc3-c3ccccc3)ccc2C)c1`, the Potency in assay [1] was 23.1 µM (active); in assay [2] it was 16.4 µM (active).
Taken in the same sequence, the figures for `COC(=O)CCC(=O)OC[C@]1(C)CCC[C@@]2(C)C3CC[C@]4(C)C=CC3(CCC12)C4` (some centres undefined) were “inactive” and “inactive”.
Taken in the same sequence, the figures for `O=C(Nc1ccccc1)c1ccc(Nc2nnc(-c3ccc(O)cc3)c3ccccc23)cc1` were 16.4 µM (active) and 23.1 µM (active).
On the same counts, the results for `Cc1nc(CNc2ncnc3ccc(-c4ccc5c(c4)OCO5)cc23)cs1` are 14.6 µM (active) and 23.1 µM (active).
`COc1cc(O)cc(C)c1C(=O)O[C@@H]1[C@H](O)[C@@H](CO)O[C@H]1n1ccc(=O)[nH]c1=O`: the figures for the Potency in assay [1] and in assay [2] were 2.82 µM (active) and 2 µM (active), respectively.
Taken in the same sequence, the figures for `O=c1ccc2ccc(OCCCCN3CCN(c4cccc5sccc45)CC3)cc2[nH]1` were 10.3 µM (active) and 7.31 µM (active).
On the same counts, the results for `Oc1cccc(Nc2ccnc3cc(-c4cccc(CN5CCOCC5)c4)sc23)c1` are 0.291 µM (active) and 0.461 µM (active).
Taken in the same sequence, the figures for `CCn1c(=O)c(-c2ccc(-c3cncc(C)n3)cc2Cl)cc2cnc(NCCC3CCN(C)CC3)nc21` were 1.18 µM (active) and 2.09 µM (active).
Take `CC(C)NC[C@H](O)COc1ccc(CCOCC2CC2)cc1`: the Potency entry in assay [1] and in assay [2] was “inactive” in each case.
As to `CN(CC1COCCO1)S(=O)(=O)Nc1ccc2ccc3ncc(-c4cnn(C)c4)cc3c(=O)c2c1` (centres undefined), the values for the Potency in assay [1] and in assay [2] were 0.164 µM (active) and 0.651 µM (active), respectively.
Taken in the same sequence, the figures for `CC(=O)O[C@H]1[C@H](OC(=O)C(C)C)[C@]2(C)OC3(CC[C@]2(C)[C@H]2CCC[C@]4(CO4)[C@]12C)COC(=O)C3` (some centres undefined) were “inactive” and “inactive”.
In the case of `Oc1cc(CNC(=S)/C=C/c2cc(O)c(O)c(Br)c2)cc(O)c1O`, the Potency in assay [1] and in assay [2] was 1.84 µM (active) in each case.
On to `C=C1C(=O)O[C@@H]2[C@H]3O[C@]3(C)CC/C=C(\C)CC[C@@H]12`, for which the values for the Potency in assay [1] and in assay [2] were 2.35 µM (active) and 1.86 µM (active), respectively.
Taken in the same sequence, the figures for `CC(O)C(O)/C=C/C=C/C(=O)O[C@@H]1C=C2COC(=O)[C@]2(O)[C@@]2(C)CCCC(C)(C)C12` (some centres undefined) were “inactive” and “inactive”.
For the compound `COc1cc(-c2ncn(/C=C\C(=O)OC(C)C)n2)cc(C(F)(F)F)c1`, the Potency was 0.103 µM (active) in assay [1] and 0.164 µM (active) in assay [2].
On the same counts, the results for `CC[C@]1(O)CC2CN(CCc3c([nH]c4ccccc34)[C@@](C(=O)OC)(c3cc4c(cc3OC)N(C=O)[C@H]3[C@@](O)(C(=O)OC)[C@H](OC(C)=O)[C@]5(CC)C=CCN6CC[C@]43[C@@H]65)C2)C1` (some centres undefined) are 0.0805 µM (active) and 0.0508 µM (active).
On the same counts, the results for `O=C(/C=C\n1cnc(-c2cc(C(F)(F)F)cc(C(F)(F)F)c2)n1)N1CC(F)(F)C1` are 0.366 µM (active) and 0.731 µM (active).
On the same counts, the results for `C=C1CC23CC1(O)CCC2C1=CC2OC(=O)C(C)(C2O)C1C3C(=O)O` (centres undefined) are “inactive” and “inactive”.
Consider `C=C(C)C(=O)O[C@H]1[C@H]2C(=C)C(=O)O[C@@H]2/C=C(\CO)CC/C=C(/C=O)[C@@H]1O`, for which the Potency was 10.1 µM (active) in assay [1] and 9.04 µM (active) in assay [2].
Turning to `O=C(c1ccccc1)c1c(O)cc(O)cc1O[C@@H]1O[C@H](CO)[C@@H](O)[C@H](O)[C@H]1O`, the Potency entry in assay [1] and in assay [2] was “inactive” each time.
For the compound `CC(C)=CCC[C@](C)(O[C@@H]1O[C@H](CO[C@@H]2O[C@@H](CO)[C@H](O)[C@H]2O)[C@@H](O)[C@H](O)[C@H]1O)[C@H]1CC[C@]2(C)[C@@H]1[C@H](O)C[C@@H]1[C@@]3(C)CC[C@H](O[C@@H]4O[C@H](CO)[C@@H](O)[C@H](O)[C@H]4O[C@@H]4O[C@H](CO)[C@@H](O)[C@H](O)[C@H]4O)C(C)(C)[C@@H]3CC[C@]12C`, the Potency entry in assay [1] and in assay [2] was “inactive” throughout.
